Results as given in PubChem BioAssay.
Unmarked numbers belong to inactive results. For some assays here: Results with a measured potency or affinity are listed apart. Calls of active or inactive are those of the source. Unless noted, the rule behind the calls is not given here.

What was measured:
[1] = antimalarial activity against Dd2 strain (AID 2302;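 active = growth inhibition above 50% at the single 2 µM test dose, taken to imply half-maximal potency below 2 µM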;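 note: 0% = DMSO untreated growth and 100% = chloroquine plus artemisinin killed control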); details: P. falciparum Dd2 in RBCs, LDH growth readout, 72 h; at 2 µM; active compounds read high
[2] = human hepatoma cell viability loss – ATP luminescence, cytotoxicity control for P. falciparum antimalarial project, primary screen (AID 2303;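 active = inhibition above 50%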;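 note: 0% = DMSO wells and 100% = digitonin-killed cells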); details: HepG2 viability, 24-48 h, at 10 µM, active compounds read high
[3] = target: L-lactate dehydrogenase (Plasmodium falciparum (isolate CDC / Honduras)) (UniProt Q27743); assay: PfLDH activity inhibition – cell lysate, 3D7 strain, counter-screen for P. falciparum growth inhibition project (AID 2304);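 note: 0% = vehicle and 100% = reference inhibitor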; details: P. falciparum 3D7 crude extract, LDH APAD/NBT absorbance; at 2 µM; active compounds read high
[4] = inhibition of 3D7 malaria parasite growth – strain 3D7 (AID 2306);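 note: 0% = DMSO wells and 100% = chloroquine plus artemisinin control wells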; details: P. falciparum 3D7 erythrocytic growth, LDH absorbance, 72 h; at 2 µM; active compounds read high
[5] = target: Calcium-dependent protein kinase 1 (Plasmodium falciparum (isolate 3D7)) (UniProt P62344); assay: PfCDPK1 kinase inhibitors, biochemical, TCAMS library (AID 1159585; cut-off not given, nearly all actives have IC50 up to about 0.98 µM;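 note: inhibitors leave more ATP so luminescence rises with inhibition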); details: recombinant PfCDPK1, Kinase-Glo ATP depletion luminescence
[6] = target: Plasmodium falciparum protein kinase 6 (PK6, PF3D7_1337100) (UniProt Q8IDW1); assay: PfPK6 kinase inhibitors, biochemical, TCAMS library (AID 1159586); details: recombinant PfPK6, Kinase-Glo ATP depletion luminescence
[7] = target: Protein kinase 7 (PK7), Plasmodium falciparum 3D7 (PF3D7_0213400) (UniProt Q7YTF7); assay: inhibition of Plasmodium PK7 catalytic activity – biochemical, TCAMS antimalarial set, Kinase-Glo luminescence (AID 1159587); details: recombinant PfPK7, Kinase-Glo ATP depletion luminescence
[8] = target: Calcium-dependent protein kinase 4 (Plasmodium falciparum (isolate 3D7)) (UniProt Q8IBS5); assay: PfCDPK4 kinase inhibitors, biochemical, TCAMS library (AID 1159588; cut-off not given, nearly all actives have IC50 up to about 0.91 µM); details: recombinant PfCDPK4, Kinase-Glo ATP depletion luminescence
Sequence of Calcium-dependent protein kinase 4 (Plasmodium falciparum (isolate 3D7)) (Q8IBS5 whole entry, looked up): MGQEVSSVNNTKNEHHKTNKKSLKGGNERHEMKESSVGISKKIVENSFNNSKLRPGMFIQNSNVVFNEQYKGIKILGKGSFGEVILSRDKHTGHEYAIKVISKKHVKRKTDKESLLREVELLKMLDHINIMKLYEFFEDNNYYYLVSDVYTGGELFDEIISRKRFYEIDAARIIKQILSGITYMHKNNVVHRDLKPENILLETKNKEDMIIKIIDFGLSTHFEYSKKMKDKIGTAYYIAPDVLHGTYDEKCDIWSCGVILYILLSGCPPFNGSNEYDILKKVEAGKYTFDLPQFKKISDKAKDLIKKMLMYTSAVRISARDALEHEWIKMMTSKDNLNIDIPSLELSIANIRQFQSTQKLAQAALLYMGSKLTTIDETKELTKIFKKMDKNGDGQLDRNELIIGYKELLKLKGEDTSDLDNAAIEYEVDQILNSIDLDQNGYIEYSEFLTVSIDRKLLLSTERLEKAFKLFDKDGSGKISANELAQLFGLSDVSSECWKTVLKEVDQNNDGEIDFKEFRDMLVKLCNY

Sequence of L-lactate dehydrogenase (Plasmodium falciparum (isolate CDC / Honduras)) (Q27743 whole entry, looked up): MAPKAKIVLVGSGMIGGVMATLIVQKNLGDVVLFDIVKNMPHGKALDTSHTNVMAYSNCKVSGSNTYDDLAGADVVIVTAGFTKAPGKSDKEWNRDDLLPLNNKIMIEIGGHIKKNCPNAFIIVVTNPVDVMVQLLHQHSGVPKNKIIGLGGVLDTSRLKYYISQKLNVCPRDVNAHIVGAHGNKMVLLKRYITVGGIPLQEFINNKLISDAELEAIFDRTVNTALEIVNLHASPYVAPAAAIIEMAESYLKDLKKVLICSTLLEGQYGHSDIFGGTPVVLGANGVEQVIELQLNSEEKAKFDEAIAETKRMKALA
Sequence of Calcium-dependent protein kinase 1 (Plasmodium falciparum (isolate 3D7)) (P62344 whole entry, looked up): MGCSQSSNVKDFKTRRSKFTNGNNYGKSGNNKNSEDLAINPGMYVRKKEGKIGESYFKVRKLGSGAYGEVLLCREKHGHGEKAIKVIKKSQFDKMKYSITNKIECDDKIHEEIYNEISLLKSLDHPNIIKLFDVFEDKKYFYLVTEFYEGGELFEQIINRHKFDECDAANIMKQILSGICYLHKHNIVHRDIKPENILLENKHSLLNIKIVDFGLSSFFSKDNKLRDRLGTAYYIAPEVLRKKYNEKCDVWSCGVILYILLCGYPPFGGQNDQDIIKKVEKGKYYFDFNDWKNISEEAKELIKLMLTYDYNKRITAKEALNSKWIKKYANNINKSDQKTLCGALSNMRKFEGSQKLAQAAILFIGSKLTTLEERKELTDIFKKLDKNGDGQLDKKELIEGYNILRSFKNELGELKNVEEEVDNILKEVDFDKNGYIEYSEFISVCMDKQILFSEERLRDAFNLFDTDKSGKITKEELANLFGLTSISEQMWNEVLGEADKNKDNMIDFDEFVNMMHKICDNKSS
Sequence of Plasmodium falciparum protein kinase 6 (PK6, PF3D7_1337100) (Q8IDW1 1-305): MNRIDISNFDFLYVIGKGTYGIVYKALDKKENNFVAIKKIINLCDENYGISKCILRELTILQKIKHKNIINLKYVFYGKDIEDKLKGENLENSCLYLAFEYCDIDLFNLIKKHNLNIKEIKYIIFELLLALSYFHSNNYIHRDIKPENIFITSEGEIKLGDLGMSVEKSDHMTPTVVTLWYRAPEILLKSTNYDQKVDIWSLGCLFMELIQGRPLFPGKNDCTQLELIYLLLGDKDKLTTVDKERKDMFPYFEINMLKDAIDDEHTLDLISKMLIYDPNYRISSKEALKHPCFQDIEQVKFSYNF
Sequence of Protein kinase 7 (PK7), Plasmodium falciparum 3D7 (PF3D7_0213400) (Q7YTF7 1-343): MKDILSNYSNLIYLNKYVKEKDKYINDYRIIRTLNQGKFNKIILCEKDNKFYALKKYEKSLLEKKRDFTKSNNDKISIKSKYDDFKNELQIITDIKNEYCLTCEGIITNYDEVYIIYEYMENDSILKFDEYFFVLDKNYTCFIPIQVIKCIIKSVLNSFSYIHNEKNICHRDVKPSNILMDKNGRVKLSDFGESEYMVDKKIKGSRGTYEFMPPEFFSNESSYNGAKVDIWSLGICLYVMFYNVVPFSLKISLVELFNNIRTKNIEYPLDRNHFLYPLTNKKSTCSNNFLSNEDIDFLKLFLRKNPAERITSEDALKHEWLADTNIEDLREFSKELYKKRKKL

Structure (SMILES)	growth inhibition [1]	inhibition [2]	inhibition [3]	growth inhibition [4]	outcome [5]	outcome [6]	outcome [7]	outcome [8]
O=C(/C=C/c1ccc(Cl)c(Cl)c1)NCCCCCN1CCC(NS(=O)(=O)c2cc(Cl)cc(Cl)c2)CC1	5%	7%	3%	83% (active)	inactive	inactive	inactive	inactive
CCCCNC(=O)[C@@H]1CCCN1C(=O)c1ccc(O)c(-c2ccc(Cl)c(Cl)c2)c1	92% (active)	-1%	-1%	98% (active)	inactive	inactive	inactive	inactive
CCOC(=O)C1CCN(CCOc2cc(NC(=O)/C=C/c3ccccc3Cl)ccc2Br)CC1	29%	6%	-2%	87% (active)	inactive	inactive	inactive	inactive
Cc1noc(C)c1S(=O)(=O)N(C)Cc1ccc(-c2ccc(Cl)cc2)o1	100% (active)	10%	-3%	100% (active)	inactive	inactive	inactive	inactive
O=C(Nc1ccc(-c2ccccc2)cc1)Nc1cccc(Cn2nc(Cl)c(N3CCCNCC3)cc2=O)c1	37%	13%	-2%	101% (active)	inactive	inactive	inactive	inactive
c1ccc(CCNCc2ccc(-c3ccc(CNC4CCN(Cc5ccccc5)CC4)cc3)nc2)cc1	99% (active)	34%	-1%	101% (active)	inactive	inactive	inactive	inactive
COc1cccc(C2C(C(=O)Nc3ccccc3)=C(C)N=c3s/c(=C\c4ccc(O)cc4)c(=O)n32)c1 (stereo not given)	97% (active)	15%	6%	97% (active)	inactive	inactive	inactive	inactive
CCOCCCNc1nc2cc(OC)c(OC)cc2c2nc(-c3ccccc3)nn12	98% (active)	10%	-3%	96% (active)	inactive	inactive	inactive	inactive
O=C(NCc1cccs1)[C@H](Cc1ccccc1)Nc1ccnc(NCCc2ccc(F)cc2)n1	52% (active)	1%	-2%	85% (active)	inactive	inactive	inactive	inactive
O=C(/C=C/c1ccsc1)N1CCC(CCN2CCC(c3c[nH]c4ccccc34)CC2)CC1	24%	37%	4%	88% (active)	inactive	inactive	inactive	inactive
COc1cccc(CC(=O)NC2CCN(c3ccnc4cc(Cl)ccc34)C2)c1 (stereo not given)	85% (active)	9%	-2%	101% (active)	inactive	inactive	inactive	inactive
COc1ccc2ccccc2c1CCCCN1CCN(CC(c2ccc(F)cc2)N2CCN(C(C)C)CC2)CC1 (stereo not given)	83% (active)	92% (active)	2%	100% (active)	inactive	inactive	inactive	inactive
CC(=O)c1sc2ccccc2c1O	-2%	14%	6%	91% (active)	inactive	inactive	inactive	inactive
CCOc1cc(C)ccc1C1CCN(CCCCNC(=O)c2ccc(NC(=O)c3cc(Cl)cc(Cl)c3)cc2)CC1	78% (active)	4%	-5%	99% (active)	inactive	inactive	inactive	inactive
Cc1cc(NC2CCCC2)nc(Nc2ccccc2C)n1	20%	-2%	2%	88% (active)	inactive	inactive	inactive	inactive
N#Cc1ccc(-c2ccc(C(=O)NCCCCN3CCC(c4ccc5c(c4OCc4ccccn4)CCCC5)CC3)cc2)cc1	39%	37%	6%	96% (active)	inactive	inactive	inactive	inactive
COc1ccc2c(c1)nc(CN=C(N)N)n2Cc1ccc(Cl)cc1	99% (active)	12%	4%	102% (active)	inactive	inactive	inactive	inactive
Cc1cc(C)c(NC(=O)N[C@H]2CCN(CCCCCNC(=O)/C=C/c3ccc(Cl)c(Cl)c3)C2)c(C)c1	3%	12%	-4%	91% (active)	inactive	inactive	inactive	inactive
Cc1cc2nc(-c3cc(Br)ccc3O)c(-c3cc(Br)ccc3O)nc2cc1C	12%	2%	-1%	96% (active)	inactive	inactive	inactive	inactive
Cc1cccc2[nH]c(-c3ccc(-c4ccc(CN5CCCC(N)C5)cc4)cc3)nc12 (stereo not given)	101% (active)	33%	-3%	99% (active)	inactive	inactive	inactive	inactive

Structure (SMILES)	growth inhibition [1]	inhibition [2]	inhibition [3]	growth inhibition [4]	outcome [5]	outcome [6]	outcome [7]	outcome [8]
O=C1COc2ccc3ccccc3c21	3%	-3%	6%	99% (active)	inactive	inactive	inactive	inactive
CCN(CC)CCN(Cc1ccc(-c2ccc(C(F)(F)F)cc2)cc1)C(=O)Cn1c(CCc2c(F)ccc(F)c2F)nc(=O)c2ccccc21	62% (active)	44%	-6%	98% (active)	inactive	inactive	inactive	inactive
CCN(CC)CCN(Cc1ccc(-c2ccc(C(F)(F)F)cc2)cc1)C(=O)Cn1c(CCc2cccc(F)c2F)nc(=O)c2ccccc21	60% (active)	49%	-3%	97% (active)	inactive	inactive	inactive	inactive
Cc1cccc2[nH]c(-c3cccc(-c4ccc(NC(=O)Nc5ccsc5)cc4)c3)nc12	99% (active)	27%	0%	100% (active)	inactive	inactive	inactive	inactive
Cc1nn(-c2ccccc2)c2nc(-c3ccccc3)cc(C(=O)N3CCOCC3)c12	67% (active)	6%	6%	93% (active)	inactive	inactive	inactive	inactive
Cc1cc(OCCCN2CCC(NS(=O)(=O)c3cccc(Br)c3)C2)c2ccccc2n1 (stereo not given)	40%	13%	3%	86% (active)	inactive	inactive	inactive	inactive
COc1nc2c(CCN3CC[C@H](NCc4cc(C#N)c5c(c4)OCCO5)[C@H](O)C3)ccnc2cc1F	41%	18%	-3%	95% (active)	inactive	inactive	inactive	inactive
Cc1cc(Oc2cc(NC(=O)c3sc4ncn(Cc5ccccc5F)c(=O)c4c3C)cc([N+](=O)[O-])c2)ccc1Cl	24%	2%	3%	94% (active)	inactive	inactive	inactive	inactive
CN(C)CCNc1ncnc2c1[nH]c1ccc(Br)cc12	7%	2%	-2%	100% (active)	inactive	inactive	inactive	inactive
CCC(=O)c1ccc(-c2ccc(=O)n(CC(=O)N(CCN(CC)CC)Cc3ccc(-c4ccc(C(F)(F)F)cc4)cc3)n2)cc1	67% (active)	91% (active)	-7%	98% (active)	inactive	inactive	inactive	inactive
O=c1cc(NCCCN(Cc2ccccc2)Cc2ccccc2)[nH]c2ccccc12	93% (active)	7%	-3%	100% (active)	inactive	inactive	inactive	inactive
COc1cc2nc(C)nc(Nc3ccc4c(ccn4Cc4ccccc4)c3)c2cc1OC	99% (active)	2%	-7%	101% (active)	inactive	inactive	inactive	inactive
Clc1cccc(C=NNc2ccnc3ccccc23)c1	44%	5%	4%	102% (active)	inactive	inactive	inactive	inactive
O=c1cc(NCCCNCc2ccc(Cl)c(Cl)c2)[nH]c2ccc(Oc3ccccc3)cc12	29%	1%	2%	92% (active)	inactive	inactive	inactive	inactive
Cc1cc(C)cc(N2C(N)=NC(N)=NC2(C)C)c1	6%	58% (active)	-4%	93% (active)	inactive	inactive	inactive	inactive
O=C(Nc1ccc(Cl)cc1)Nc1ccc2nonc2c1	77% (active)	-25%	-4%	94% (active)	inactive	inactive	inactive	inactive
CN(C)CCN1CCN(Cc2cccc(-c3csc(-c4nc5ccccc5[nH]4)c3)c2)CC1	97% (active)	28%	-5%	100% (active)	inactive	inactive	inactive	inactive
Cc1ccc2nc(-c3ccccc3)cc(NN=Cc3cccnc3)c2c1	39%	12%	1%	99% (active)	inactive	inactive	inactive	inactive
Cc1[nH]c(C)c(-c2ccc(CCc3ccc(F)cc3F)cc2)c(=O)c1Br	98% (active)	-5%	-3%	97% (active)	inactive	inactive	inactive	inactive
CCCc1ccccc1OCC(O)CN(C1CCCC1)C1CCCC1 (stereo not given)	97% (active)	49%	-7%	97% (active)	inactive	inactive	inactive	inactive
